# In all, about 300,000 compounds went through this assay and about 480 (0.16%) were called active. These entries were drawn from the full list. Measured potencies and affinities stand elsewhere. Unmarked numbers belong to inactive results.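 How the source made its calls: active means inhibition over 29.93%, a cutoff 3 SD above the screen mean, later confirmed by dose response; inconclusive means inhibition over 29.93% but no dose response follow-up; inactive means inhibition at most 29.93% or unconfirmed.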
# Assay: PhoP-dependent GFP reporter repression – Salmonella Typhimurium, primary screen (AID 1863);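 further: 0% = low Mg2+ inducing control and 100% = high Mg2+ repressing control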
# Conditions: S. Typhimurium PhoP-regulated promoter GFP reporter, 4 h; at 50 µM; hits give high values
row,Compound,inhibition
1,COc1ccc(S(=O)(=O)n2oc(=O)cc2-c2ccccc2)cc1,-4.7%
2,CCN(CC)C(=S)Nc1ccc([N+](=O)[O-])cc1,3.9%
3,Oc1ccc(Cl)cc1CNc1ccccn1,14.1%
4,Oc1ccc(Cl)cc1CNn1cnnc1,18.7%
5,O=C(c1cc2c(=O)oc3ccccc3c2s1)N1CCOCC1,2%
6,CCOC(=O)NCC(C#CCN(CC)CC)N(CC)CC (stereo unspecified),4.11%
7,O=C(O)CSc1cc(NS(=O)(=O)c2ccc(Br)cc2)c2ccccc2c1O,0.22%
8,O=C(O)CSc1cc(NS(=O)(=O)c2ccc(Cl)cc2)c2ccccc2c1O,-5.26%
9,CC(C)Oc1ccc(C(=O)OC(C)C(=O)Nc2nc(-c3cccc([N+](=O)[O-])c3)cs2)cc1 (stereo unspecified),3.69%
10,COc1ccc(CN2C3CCC2CC(NC(=O)c2cccc(F)c2)C3)cc1 (stereo unspecified),5.59%
11,Cc1ccc(C23CC4CC(CC(CN)(C4)C2)C3)cc1,26.1%
12,NCC12CC3CC(C1)CC(c1ccc(Cl)cc1)(C3)C2,10.5%
13,CCOC(=O)N1CCN(C(=O)c2ccc(NS(C)(=O)=O)cc2)CC1,12.6%
14,O=C(NCCc1ccccc1)c1ccc(-c2ccc(F)cc2)o1,0.73%
15,CCSc1nc(N2CCOCC2)c2ccccc2n1,-4.32%
16,COc1cc(NC(=O)Cn2ccsc2=N)c(C)cc1[N+](=O)[O-],0.16%
17,CCc1ccc2[nH]c3nc(N/N=C/c4cccc(O)c4)nnc3c2c1,1.71%
18,CC(=O)N/N=C/c1c(C)[nH]n(-c2ccccc2)c1=O,3.32%
19,Oc1ccc(/C=N\Nc2nncc(-c3ccccc3)n2)cc1,1.9%
20,COc1ccc(S(=O)(=O)NCC(=O)N(CC(=O)NCc2ccco2)Cc2ccc(F)cc2)cc1,6.01%
21,Oc1ccccc1Nc1ccccn1,0.2%
22,c1ccc(Nc2ccccn2)nc1,-3.66%
23,CCCc1[nH]nc2c1C(c1ccc(OC)c(Cn3nnc4ccccc43)c1)C(C#N)=C(N)O2 (stereo unspecified),6.36%
24,CC(C)(C)OC(=O)N1CCN(C(=O)c2[nH]cnc2C(=O)N[C@@H](Cc2ccccc2)C(=O)OCc2ccccc2)CC1,7.86%

row,Compound,inhibition
1,COc1ccc(OC)c(N2C(N)=NC(N)=NC23CCCC3)c1,-1.52%
2,O=C(Nc1nnc(-c2cccs2)o1)c1cccc(C(F)(F)F)c1,-1.86%
3,COc1cccc(C(=O)Nc2nnc(-c3cccs3)o2)c1,8.85%
4,CCn1c(=N)n(CC(=O)c2ccc(Br)s2)c2ccccc21,9.45%
5,N=c1n(CC(=O)c2cccs2)c2ccccc2n1Cc1ccccc1,-1.64%
6,Cc1nc2ccc(S(=O)(=O)NCC(=O)Nc3cccc(F)c3)cc2s1,0.67%
7,Nc1c(Cl)ncnc1N/N=C/c1ccncc1,-8.59%
8,Nc1c(Cl)ncnc1N/N=C/c1ccc2ccccc2n1,-18.8%
9,Cc1cc(CNC(=O)C2CCC(=O)N(Cc3cccc(C(F)(F)F)c3)C2)no1 (stereo unspecified),8.7%
10,Cn1c(=O)c(=O)n(C)c2cc(S(=O)(=O)N3CCN(c4cccc(C(F)(F)F)c4)CC3)ccc21,-8.38%
11,COc1cccc(N(CC(=O)NC(C)c2ccccc2)S(C)(=O)=O)c1 (stereo unspecified),-3.79%
12,Nc1nnc(CC(=O)N/N=C/c2ccccc2OCc2ccccc2F)s1,2.44%
13,CSCC[C@H](NC(=O)Nc1ccc(S(N)(=O)=O)cc1)C(=O)O,-5.86%
14,COC(=O)[C@H](CCSC)NC(=O)Nc1ccc(C)cc1,-5.05%
15,COc1cccc(OCc2cc(C(=O)N3CCN(c4ccccc4O)CC3)no2)c1,8.64%
16,CCCOc1ccc(C(=O)O)cc1,-6.14%
17,CCOc1ccc(C(=O)C(CCC(CN(C)C)C(=O)c2ccc(OCC)cc2)CN(C)C)cc1 (stereo unspecified),17.1%
18,COCCn1c(SCC(=O)N2CCCCC2)nc2c([nH]c3ccccc32)c1=O,-1.34%
19,O=C(N/N=C/c1ccc(O)c([N+](=O)[O-])c1)c1ccncc1,-0.43%
20,O=C(N/N=C/c1ccccc1O)c1ccncc1,-5.2%
21,O=C(N/N=C/c1cc(Br)c(O)c(Br)c1)c1cccnc1,-1.14%
22,COc1ccc(C(=O)N/N=C/c2cc(Br)ccc2O)cc1OC,-7.66%
23,O=C(N/N=C/c1cc(Br)ccc1O)c1ccncc1,3.11%
24,O=C(N/N=C/c1cc(Br)c(O)c(Br)c1O)c1cccnc1,-3.91%

row,Compound,inhibition
1,O=C(N/N=C/c1ccc(Cl)cc1Cl)c1ccncc1,3.86%
2,Cc1ccc(C(=O)N/N=C\c2cc3c(cc2Br)OCO3)cn1,1.38%
3,Cc1nc2c3ccccc3nc(SCC(=O)N3CC(C)CC(C)C3)n2n1 (stereo unspecified),4.78%
4,Cc1ccc2oc(=O)c3cnn(CC(=O)N4CCCc5ccccc54)c3c2c1,-8.23%
5,Cc1cccc(NC(=O)CNC(=O)N2CC(=O)Nc3ccccc32)c1C,-2.45%
6,Cc1cccc(C(=O)Nc2nnc(SCC(=O)NC3CC3)s2)c1,-3.7%
7,CS(=O)(=O)N1CCc2ccc(NC(=O)C3CCCO3)cc2C1 (stereo unspecified),4.89%
8,Cc1ccc(S(=O)(=O)/N=C(/c2ccc(F)cc2)N2CCOCC2)cc1,-3.33%
9,CCOC(=O)C1CCN(c2ncnc3nc[nH]c23)CC1,0.02%
10,Cc1ccc(OCCC(=O)OCC(=O)Nc2ccccc2)cc1,1.27%
11,O=C(N/N=C/c1cc(Cl)ccc1O)c1ccc(Br)cc1,4.94%
12,O=C(N/N=C/c1cccnc1)c1cccc(Cl)c1,-1.41%
13,O=C(N/N=C/c1coc2ccc(Cl)cc2c1=O)c1ccncc1,7.37%
14,O=C(N/N=C/c1cc([N+](=O)[O-])ccc1O)C1CCCCC1,1.18%
15,O=C(N/N=C/c1coc2ccc(Cl)cc2c1=O)c1ccc(O)cc1,10.4%
16,O=C(N/N=C/c1cc([N+](=O)[O-])ccc1O)C1C2CCCCC21 (stereo unspecified),-0.31%
17,CCOc1ccc(CN2CCC(n3nccc3NC(=O)c3ccccc3OC)CC2)cc1,-0.04%
18,CCCNC(=O)c1ccccc1NS(=O)(=O)c1ccc(OC)c(OC)c1,4.85%
19,CCc1cc(C(=O)N(CCCOC)c2c(N)n(Cc3ccccc3)c(=O)[nH]c2=O)sc1C,-2.51%
20,CCOC(=O)C(C(=O)OCC)C(C(=O)OCC)N1CCOCC1 (stereo unspecified),3.26%
21,CC1(C)NC(=O)N(CC(O)CN2C(=O)CCC2=O)C1=O (stereo unspecified),-6.24%
22,Cn1c2ccccc2c(=O)c2ccc(C#Cc3ccccn3)cc21,0.47%
23,COc1ccccc1N1CCN(C(c2ccccc2)c2nnnn2CCc2ccccc2)CC1 (stereo unspecified),1.99%
24,Cc1cc(C)n(CCCNC(=O)Cn2nnnc2CN2C[C@@H](C)O[C@@H](C)C2)n1,0.46%

row,Compound,inhibition
1,COc1ccccc1NS(=O)(=O)c1ccc(Cl)c(NC(=O)c2sc3cc(Cl)ccc3c2Cl)c1,5.27%
2,Cc1cc(SCC(=O)N/N=C/c2ccc(O)cc2O)c(C)cc1Br,-6.96%
3,Cc1cc(SCC(=O)N/N=C/c2ccc(O)c(O)c2)c(C)cc1Br,-9.61%
4,CCCCC(c1nnnn1C1CCCC1)N1CCN(C(=O)c2ccco2)CC1 (stereo unspecified),-4.03%
5,Cc1cc(C(=O)N/N=C/c2cc(Cl)cc([N+](=O)[O-])c2O)c2ccccc2n1,28.8%
6,Cc1cc(C(=O)N/N=C/c2cc([N+](=O)[O-])ccc2O)c2ccccc2n1,18.3%
7,O=C(Nc1ccccc1N1CCN(C(=O)c2ccc(Cl)cc2)CC1)c1cccc(F)c1,2.12%
8,Cc1ccc(S(=O)(=O)N2CCC(C(=O)NCCN3CCOCC3)CC2)cc1C,-3.49%
9,O=C(c1ccc(Cl)cc1)c1ccc(Oc2cc(NN3CCCCC3)c([N+](=O)[O-])cc2[N+](=O)[O-])cc1,6.36%
10,CCOc1ccc(C2CC(=O)NC2=O)cc1 (stereo unspecified),3.62%
11,O=C(NCc1nc(-c2ccc(Cl)cc2)no1)c1ccco1,-1.48%
12,O=C(O)c1ccc(N2C(=O)CC(N3C(=O)/C(=C/c4ccc(Cl)cc4)SC3=S)C2=O)cc1 (stereo unspecified),16%
13,CN1CCN(C(=O)CCN2C(=O)/C(=C\c3ccc(Cl)cc3)SC2=S)CC1,-5.92%
14,Cc1cccc(C)c1NC(=O)CCCCCC1NC(=O)NC1C (stereo unspecified),2.4%
15,Cc1nn(-c2ccccc2)c(N)c1Sc1ccc([N+](=O)[O-])cc1,0.62%
16,C=CCn1c(=NC(=O)CN2C(=O)CCC2=O)sc2cc(S(N)(=O)=O)ccc21,17%
17,CC1CCN(Cc2ccc(-c3nnn(CC(=O)Nc4ccccc4Cl)n3)cc2)CC1,-3.86%
18,COc1ccccc1N1CCN(C(=O)C(C)CS(=O)(=O)c2ccc3c(c2)NC(=O)CS3)CC1 (stereo unspecified),-8.13%
19,O=[N+]([O-])c1cccc(-c2ccn[nH]2)c1,-3.87%
20,O=[N+]([O-])c1cc(-c2ccn[nH]2)ccc1Cl,-3.78%
21,C[N+](C)(CCOc1ccccc1)Cc1ccccc1 (tested in a mixture with another compound),-8.86%
22,Cc1cc(C(C)(C)C)ccc1OCCN(C)C,-7.47%
23,CC(C)(C)c1ccc(OCCNCc2ccccc2)cc1,-2.16%
24,Cc1cc(C(C)(C)C)ccc1OCCOCCN1CCCC1,3.82%
